Results published in ChEMBL document CHEMBL4513216, “Probing the Open Global Health Chemical Diversity Library for Multistage-Active Starting Points for Next-Generation Antimalarials” (ACS Infect Dis, 2020).
Hit rate of the full screen: of about 65,000 compounds, about 2,100 (3.2%) showed an effect of 50% or more. The median lay at about -52%. Many of the other results were omitted from the sample, so strong results are more common in it than they were.

Test system: Plasmodium falciparum
Assay: Screen against P. falciparum Asexual Blood Stage (ABS), at 5uM
Type: functional, Dd2
Settings: tested at 5 uM

SMILES | INHIBITION
Cc1cc(-c2nn3c(C(C)C)nnc3s2)on1 | -33%
CO[C@H]1CN(C(=O)OC(C)(C)C)CC1NCc1ccco1 (some centres not stated) | -47.8%
c1ccc(CN2CCC3(CC2)CCN(c2ccccn2)C3)nc1 | 3.14%
CN(Cc1cccnc1)[C@@H]1CN(Cc2nccn2C)[C@@H]2CCCO[C@H]12 | -13.9%
Cc1ccc(N(CCC#N)C(=O)CN2CCCC2c2ccsc2)cc1 (configuration not stated) | 46.2%
CCC1(CNCc2ncc[nH]2)CCCC1 | 67%
CC(C)(O)CN1CCN(C(=O)c2cccc3cccnc23)CC1 | 24.5%
Cc1ccccc1C(=O)N1C[C@@H]2C(CN(C)CCc3ccccn3)[C@@H]2C1 (some centres not stated) | -14.6%
COc1ccc(C2CCCCCN2CCCNS(C)(=O)=O)cc1 (configuration not stated) | 59.3%
O=C(NC1CCC1)C1=NOC2(CCN(Cc3ccco3)C2)C1 (configuration not stated) | -31.3%
CCOCCCNC(=O)c1cc(C)nc(N2CCCCC2)n1 | -133%
CCN1C[C@H]2[C@@H](C1)N(S(=O)(=O)c1ccccc1F)CC[C@H]2OC | 48.5%
CC1(C)[C@@H]2CC=C(CN3CCCn4nc(C(=O)NCCO)cc4C3)[C@H]1C2 | -43.4%
N[C@H]1CN(C(=O)c2ccc(Cl)cc2O)C[C@@H]1C1CC1 | 33%
O=C(CCCOc1cccc(F)c1)N1CCCC(n2cccn2)C1 (configuration not stated) | -31.5%
CCOCCN1CCC(C(=O)c2cc(F)ccc2F)CC1 | 5.36%
CCc1nc(C)sc1CNC1CCN(Cc2ccccc2)C1 (configuration not stated) | -2.57%
CC(C)[C@@H]1CN(CCOc2ccc(Cl)cc2)C[C@H]1NS(C)(=O)=O | 45.9%
CN(C)CC(C)(C)Cn1cnc(-c2ccccc2)c1-c1ncc[nH]1 | -81.8%
COc1ccc(CN(C)CC(O)COCc2ccccc2Cl)c(OC)c1 (configuration not stated) | -5.65%
Oc1ccc2oc3c(c2c1CN1CCOCC1)CCCC3 | 19.1%
CCC(CC)C(=O)NCC1(NC(C)c2ccccc2)CCOCC1 (configuration not stated) | -6.09%
CN(C)C(=O)COC[C@]12COC[C@H]1CN(C1CCCC1)C2 | -77.5%
Cc1nc(C2(O)CCCNCC2)sc1CCOc1ccccc1Cl (configuration not stated) | 54.5%
Cc1cccc(C)c1Oc1ncccc1CNC(=O)C1(C)CCCNC1 (configuration not stated) | 56.1%
Cc1ccc(S(=O)(=O)N2C[C@H]3C[C@H](NC(=O)c4cc[nH]n4)[C@H]3C2)cc1 | -17.3%

SMILES | INHIBITION
CCOCCC(=O)Nc1ccnn1-c1ccc(Cl)cc1 | -23.8%
Cc1ccc(CN(C)C(=O)CNC(C)(C)c2noc(C(C)(C)C)n2)o1 | -62.5%
CCOC(=O)[C@H]1[C@@H](O)C(=O)N(C)C12CCN(C(=O)c1ccccc1)CC2 | -32.3%
Cc1nc(C)n(C2CCCN(C(=O)COc3ccccc3)C2)n1 (configuration not stated) | -30.7%
CN1[C@@H](C(=O)NCC2CC2)C[C@@H]2CN(Cc3ccoc3)C[C@@H]21 | 30.4%
N#Cc1ccc(CNc2cnn(CCN3CCOCC3)c2)cc1 | -16.7%
CCn1cnnc1C1CCN(C(=O)c2cnn(C(C)(C)C)c2)CC1 | -133%
CCCc1ncc(CN(CCOC)Cc2cccs2)cn1 | -70.2%
CN1C(=O)c2cccc(NC(=O)c3cccc(S(C)(=O)=O)c3)c2C1=O | -15.8%
Cc1noc(C)c1CN1CCCC(CN(C(=O)OC(C)(C)C)C(C)C)C1 (configuration not stated) | 54.1%
CCS(=O)(=O)N1CCc2nc(N3CCCC3)nc(N(C)C)c2CC1 | -19.4%
CC(C)(CNC(=O)CCOc1cccc(F)c1)C(N)=O | -172%
Cc1ccc(CC(=O)N2CCOCC2c2c(C)n[nH]c2C)cc1 (configuration not stated) | -37.5%
Cc1ccsc1CN(Cc1ccccn1)CC(C)C | -56.9%
CN(C)c1ncc(CNC(=O)Nc2ccccc2F)n1C | -31%
Cc1cc2c(cc1Cl)C=CC1(CCN(CC(=O)N3CCCC3)CC1)O2 | 59.9%
CCc1nc(CC(=O)N2CCn3c(CC)nnc3C2)cs1 | 52%
Cc1cc(F)ccc1CN1CCCC2(C1)OCCO2 | -67.8%
Cc1ncc(C(=O)N2CCCC2(C)C(=O)N2CCOCC2)c(C)n1 (configuration not stated) | -32.2%
Cc1nc(C)n(CC2CCCN2Cc2nc3ccccc3nc2C)n1 (configuration not stated) | 31.2%
O=C(Nc1cnn(COc2ccc(F)cc2Cl)c1)C1CC1 | 67.2%
O=C(c1ccco1)N1CC[C@@H]2O[C@@H](COCCN3CCCC3)CC[C@@H]21 | -86.1%
O=C(c1ccsc1)N1CCc2ncc(Cn3cncn3)n2CC1 | -17.9%
O=C(Cc1ccsc1)N1C[C@H]2CCC[C@@]2(COCc2ccccn2)C1 | -116%
CN(C)C(=O)CN1CCC2(CC1)COc1ccccc1S(=O)(=O)N(C)C2 | -44.5%
CC1CN(c2ncccc2C(=O)Nc2cccc3c2CCCC3)CCN1 (configuration not stated) | 10.3%

SMILES | INHIBITION
Cc1cc(C)c(CNC(=O)NCCC2CCCO2)c(=O)[nH]1 (configuration not stated) | 20.5%
Cc1nc(CN2CCCn3cnc(COC(C)C)c3C2)cs1 | -54.9%
COc1ncccc1CNC1CCc2c(ccc(=O)n2C)C1 (configuration not stated) | -74.3%
Cc1cccc(C(=O)Nc2cccc3c2CCCC3)n1 | -253%
COc1cccc2c1OCC(C(=O)NCc1ncc3c(n1)CCC3)C2 (configuration not stated) | -33%
Cc1cc(C(=O)N2CCCCC2C)ccc1NC(=O)N1CCOCC1 (configuration not stated) | -137%
OC(CNC1CCOCC1)c1ccc(Cl)c(F)c1 (configuration not stated) | 50.9%
COC(=O)c1cccc(S(=O)(=O)NCC(c2ccco2)N2CCCC2)c1 (configuration not stated) | 19.7%
Cc1cnc(C(=O)N[C@H]2CN(CCS(C)(=O)=O)C[C@@H]2C2CC2)cn1 | -47.7%
c1cn(-c2ccc(N3CCC(NC4CC4)CC3)cc2)cn1 | 18.4%
CCN(CC)S(=O)(=O)c1ccc(CNc2cc(C)nc(C)n2)cc1 | -79.3%
CCO[C@H]1CO[C@@]2(CCCN(Cc3scnc3C)C2)C1 | -22.6%
Cc1sc2ncnc(N3CCC(N(C)Cc4cnn(C)c4)CC3)c2c1C | 23.5%
O=C(NCc1cccnc1)[C@H]1CC[C@@H]2[C@@H](CCN2c2ncccn2)O1 | 41.4%
CCCS(=O)(=O)N1C[C@H]2CC[C@@H](C1)N(Cc1cscn1)C2=O | -60%
COC(=O)CCN1CCCC1c1cccc2c1OCCO2 (configuration not stated) | -42.1%
Cc1ccccc1C(=O)Nc1ccc(OC2CCN(C)CC2)cc1 | -41.5%
CN(C)c1ccccc1CN1CCCCC1CNS(C)(=O)=O (configuration not stated) | 60.5%
CC1CCN(C(=O)C2CCN(c3ccc(Cl)cc3C#N)CC2)CC1 | 60.5%
Cc1cc(C(=O)NCc2ccnc(N3CCOCC3)c2)c(C)s1 | 50.6%
CN(Cc1ccccn1)C(CO)c1cccc(Br)c1 (configuration not stated) | -68.3%
CN1CCCCC12CCN(C(=O)c1cccn1C)CC2 | -27%
CN1CCCC1CNC(=O)CCOc1ccc(Cl)cc1 (configuration not stated) | 67.9%
CC(NC(=O)N1CCN(c2cccs2)CC1)c1ccncc1 (configuration not stated) | -28.9%
CN(C)CCOCC1CN(Cc2ccsc2)Cc2ccnn2C1 (configuration not stated) | 38.6%
Cc1cc(C)c(CNC(=O)N(C)Cc2ccc3c(c2)OCO3)c(=O)[nH]1 | -71.6%

SMILES | INHIBITION
CS(=O)(=O)NCCCN1CCCCC1c1cc2ccccc2[nH]1 (configuration not stated) | 58.9%
CN(Cc1ccc(-n2cccn2)cc1)c1cc(N)nc(N)n1 | 41.7%
O=S(=O)(Cc1cccc(Cl)c1)CC(O)Cn1cccn1 (configuration not stated) | -0.894%
c1cnc(N2CCC3(CCN(CC4CCCC4)CC3)C2)nc1 | 43.8%
c1cnc(NCc2noc3c2CN(CCN2CCCC2)CC3)nc1 | -63.3%
COCCN1CCC(CNCc2c[nH]nc2C(C)(C)C)CC1 | -130%
O=C(CCN1CCCC1c1cccc2c1OCCO2)N1CCOCC1 (configuration not stated) | -24.9%
Cn1cc(CN2CCCCC2c2ccc(-c3cnn(C)c3)nc2)cn1 (configuration not stated) | -15.7%
Clc1ccc2cccnc2c1CN1CCCCC1Cn1cncn1 (configuration not stated) | 48.2%
CC(O)CN(C(=O)NC1CC1)C(C)C (configuration not stated) | -10.2%
Cc1ccc(Nc2nccc(C3CCCN(CC(=O)N(C)C)C3)n2)nc1 (configuration not stated) | -3.51%
COCCN(Cc1sccc1C)C(=O)C1CCN(C(C)C)CC1 | 57.7%
Clc1ccc(CN2CCCC(Cn3cncn3)C2)c2ncccc12 (configuration not stated) | 64.6%
CCn1c(CN2CCN(CCOC)CC2)nc2c(F)cccc21 | 68.6%
CC(C)(C)c1nnc(CN2CCCC(Cn3cncn3)C2)o1 (configuration not stated) | -204%
c1ccc2c(c1)ccn2CCCNC1CCOC2(CCOCC2)C1 (configuration not stated) | 61.8%
CN(Cc1cccnc1)c1nc(-c2ccccn2)nc2c1CCNCC2 | 55.3%
O=C(Nc1cnn(Cc2ccc(F)cc2Cl)c1)C1CC1 | -0.313%
NC1CCCCN(Cc2cc(C3CCCCC3)no2)C1 (configuration not stated) | 62%
CC(=O)N1CCC[C@@H](NCc2c[nH]c3ccccc23)[C@@H]1c1ccc(C)s1 | 14.4%
CC(NCc1cccs1)c1ccc(OCc2nccn2C)cc1 (configuration not stated) | -50.1%
CCOc1nnc(CN2CCN(CCOC)CC2)s1 | -108%
CCn1cc(CN2CCN(Cc3cc(C)cc(C)c3)C(=O)C2)cc1C#N | 68.4%
CNC(=O)CC1CC2(CCN(c3ncccn3)CC2)c2ccccc21 (configuration not stated) | -87%
